# In the supplement of paper PMC10849652:
# Of roughly 7,900 targets only a part is listed; those with a hit were picked by preference. About 0.6% of all pairs of compound and target were hits. A number with no mark means an inactive call.
# Key:
# Assay in all cases: log2 fold change, soluble protein after heating vs DMSO (PISA); higher = thermal stabilisation; K562 cells, 10 uM, 30 min; active = over 0.2 and 3.5 SD of the protein, either way, in both replicates (recomputed)
# [1] = compound: COC1=CC=C(C=C1)CN2C=CC3=C2C=C(C=C3)C(=O)NO
# Method in brief: (§1)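 K562 cells (2×10^6 cells/mL) were treated with 10 μM compound for 30 min, and aliquots were heated for 3 min over 48°C-58°C. Pooled aliquots were extracted in PBS with 0.5% NP-40 at 4°C, and the supernatant after 21,000xg for 90 min was measured by TMTpro 16plex LC-MS/MS with channel sums equalised. Reported thermal stability, relative to control samples and from duplicates, is a log2 fold change.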
# filanesib = compound: CON(C)C(=O)N1N=C(c2cc(F)ccc2F)S[C@@]1(CCCN)c1ccccc1 [filanesib]
# Method in brief: as §1
# zotarolimus = compound: CO[C@H]1C[C@@H]2CC[C@@H](C)[C@@](O)(O2)C(=O)C(=O)N2CCCC[C@H]2C(=O)O[C@H]([C@H](C)C[C@@H]2CC[C@H](n3cnnn3)[C@H](OC)C2)CC(=O)[C@H](C)/C=C(\C)[C@@H](O)[C@@H](OC)C(=O)[C@H](C)C[C@H](C)/C=C/C=C/C=C/1C [zotarolimus]
# Method in brief: as §1
# idasanutlin = compound: COc1cc(C(=O)O)ccc1NC(=O)[C@@H]1N[C@@H](CC(C)(C)C)[C@](C#N)(c2ccc(Cl)cc2F)[C@H]1c1cccc(Cl)c1F [idasanutlin]
# Method in brief: as §1
# alisertib = compound: COc1cc(Nc2ncc3c(n2)-c2ccc(Cl)cc2C(c2c(F)cccc2OC)=NC3)ccc1C(=O)O [alisertib]
# Method in brief: as §1
# [2] = compound: COc1cc2nc(-c3cc(F)ccc3O)nc(N[C@@H]3CNC[C@H]3C(C)(C)O)c2cc1OC
# Method in brief: as §1
# gefitinib = compound: COc1cc2ncnc(Nc3ccc(F)c(Cl)c3)c2cc1OCCCN1CCOCC1 [gefitinib]
# Method in brief: as §1
# [3] = compound: COc1cccc2cc(-c3nc([C@H]4CC[C@H](C(=O)O)CC4)n4ncnc(N)c34)[nH]c12
# Method in brief: as §1
# lapatinib = compound: CS(=O)(=O)CCNCc1ccc(-c2ccc3ncnc(Nc4ccc(OCc5cccc(F)c5)c(Cl)c4)c3c2)o1 [lapatinib]
# Method in brief: as §1
# pictilisib = compound: CS(=O)(=O)N1CCN(Cc2cc3nc(-c4cccc5[nH]ncc45)nc(N4CCOCC4)c3s2)CC1 [pictilisib]
# Method in brief: as §1
# [4] = compound: CS(=O)(=O)c1ccc(-c2cnc(N)c(C(=O)Nc3ccccc3)n2)cc1
# Method in brief: as §1
# crizotinib = compound: C[C@@H](Oc1cc(-c2cnn(C3CCNCC3)c2)cnc1N)c1c(Cl)ccc(F)c1Cl [crizotinib]
# Method in brief: as §1
# [5] = compound: C[C@@H]1COCCN1C2=NC(=NC(=C2)C3(CC3)S(=O)(=O)C)C4=C5C=CNC5=CC=C4
# Method in brief: as §1
# [6] = compound: C[C@H](C1=CC=C(C=C1)C(=O)NC2=C3C=CNC3=NC=C2)N
# Method in brief: as §1
# duvelisib = compound: C[C@H](Nc1ncnc2nc[nH]c12)c1cc2cccc(Cl)c2c(=O)n1-c1ccccc1 [duvelisib]
# Method in brief: as §1
# gandotinib = compound: Cc1cc(Nc2cc(CN3CCOCC3)c3nc(C)c(Cc4ccc(Cl)cc4F)n3n2)n[nH]1 [gandotinib]
# Method in brief: as §1
# tozasertib = compound: Cc1cc(Nc2cc(N3CCN(C)CC3)nc(Sc3ccc(NC(=O)C4CC4)cc3)n2)n[nH]1 [tozasertib]
# Method in brief: as §1
# [7] = compound: Cc1cc(SCc2sc(-c3ccc(C(F)(F)F)cc3)nc2C)ccc1OCC(=O)O
# Method in brief: as §1
# doramapimod = compound: Cc1ccc(-n2nc(C(C)(C)C)cc2NC(=O)Nc2ccc(OCCN3CCOCC3)c3ccccc23)cc1 [doramapimod]
# Method in brief: as §1
# ispinesib = compound: Cc1ccc(C(=O)N(CCCN)[C@@H](c2nc3cc(Cl)ccc3c(=O)n2Cc2ccccc2)C(C)C)cc1 [ispinesib]
# Method in brief: as §1
# Sequence of UniProt P12277 (P12277 whole entry, looked up): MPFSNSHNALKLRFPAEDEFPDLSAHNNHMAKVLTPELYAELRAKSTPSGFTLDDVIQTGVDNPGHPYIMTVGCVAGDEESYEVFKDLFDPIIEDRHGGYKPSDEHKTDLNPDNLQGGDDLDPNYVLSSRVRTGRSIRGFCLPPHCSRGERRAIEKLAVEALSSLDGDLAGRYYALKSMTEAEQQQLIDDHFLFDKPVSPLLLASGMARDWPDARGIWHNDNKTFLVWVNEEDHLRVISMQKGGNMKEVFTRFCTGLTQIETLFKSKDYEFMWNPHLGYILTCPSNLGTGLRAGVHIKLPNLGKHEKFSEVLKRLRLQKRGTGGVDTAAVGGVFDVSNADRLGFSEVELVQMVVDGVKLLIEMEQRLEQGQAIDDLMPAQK
# Sequence of UniProt Q9H444 (Q9H444 whole entry, looked up): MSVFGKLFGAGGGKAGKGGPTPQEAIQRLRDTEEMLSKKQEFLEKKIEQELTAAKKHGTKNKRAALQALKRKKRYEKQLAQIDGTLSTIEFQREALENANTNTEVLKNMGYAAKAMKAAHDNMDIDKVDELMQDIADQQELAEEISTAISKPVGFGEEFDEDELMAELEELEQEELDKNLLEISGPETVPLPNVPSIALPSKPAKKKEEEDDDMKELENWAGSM
# Sequence of UniProt P20674 (P20674 whole entry, looked up): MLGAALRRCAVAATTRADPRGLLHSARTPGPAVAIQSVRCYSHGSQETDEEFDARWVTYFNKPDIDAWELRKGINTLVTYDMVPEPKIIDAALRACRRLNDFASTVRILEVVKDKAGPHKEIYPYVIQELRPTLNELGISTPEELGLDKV
# Sequence of UniProt Q5VT25 (Q5VT25 whole entry, looked up): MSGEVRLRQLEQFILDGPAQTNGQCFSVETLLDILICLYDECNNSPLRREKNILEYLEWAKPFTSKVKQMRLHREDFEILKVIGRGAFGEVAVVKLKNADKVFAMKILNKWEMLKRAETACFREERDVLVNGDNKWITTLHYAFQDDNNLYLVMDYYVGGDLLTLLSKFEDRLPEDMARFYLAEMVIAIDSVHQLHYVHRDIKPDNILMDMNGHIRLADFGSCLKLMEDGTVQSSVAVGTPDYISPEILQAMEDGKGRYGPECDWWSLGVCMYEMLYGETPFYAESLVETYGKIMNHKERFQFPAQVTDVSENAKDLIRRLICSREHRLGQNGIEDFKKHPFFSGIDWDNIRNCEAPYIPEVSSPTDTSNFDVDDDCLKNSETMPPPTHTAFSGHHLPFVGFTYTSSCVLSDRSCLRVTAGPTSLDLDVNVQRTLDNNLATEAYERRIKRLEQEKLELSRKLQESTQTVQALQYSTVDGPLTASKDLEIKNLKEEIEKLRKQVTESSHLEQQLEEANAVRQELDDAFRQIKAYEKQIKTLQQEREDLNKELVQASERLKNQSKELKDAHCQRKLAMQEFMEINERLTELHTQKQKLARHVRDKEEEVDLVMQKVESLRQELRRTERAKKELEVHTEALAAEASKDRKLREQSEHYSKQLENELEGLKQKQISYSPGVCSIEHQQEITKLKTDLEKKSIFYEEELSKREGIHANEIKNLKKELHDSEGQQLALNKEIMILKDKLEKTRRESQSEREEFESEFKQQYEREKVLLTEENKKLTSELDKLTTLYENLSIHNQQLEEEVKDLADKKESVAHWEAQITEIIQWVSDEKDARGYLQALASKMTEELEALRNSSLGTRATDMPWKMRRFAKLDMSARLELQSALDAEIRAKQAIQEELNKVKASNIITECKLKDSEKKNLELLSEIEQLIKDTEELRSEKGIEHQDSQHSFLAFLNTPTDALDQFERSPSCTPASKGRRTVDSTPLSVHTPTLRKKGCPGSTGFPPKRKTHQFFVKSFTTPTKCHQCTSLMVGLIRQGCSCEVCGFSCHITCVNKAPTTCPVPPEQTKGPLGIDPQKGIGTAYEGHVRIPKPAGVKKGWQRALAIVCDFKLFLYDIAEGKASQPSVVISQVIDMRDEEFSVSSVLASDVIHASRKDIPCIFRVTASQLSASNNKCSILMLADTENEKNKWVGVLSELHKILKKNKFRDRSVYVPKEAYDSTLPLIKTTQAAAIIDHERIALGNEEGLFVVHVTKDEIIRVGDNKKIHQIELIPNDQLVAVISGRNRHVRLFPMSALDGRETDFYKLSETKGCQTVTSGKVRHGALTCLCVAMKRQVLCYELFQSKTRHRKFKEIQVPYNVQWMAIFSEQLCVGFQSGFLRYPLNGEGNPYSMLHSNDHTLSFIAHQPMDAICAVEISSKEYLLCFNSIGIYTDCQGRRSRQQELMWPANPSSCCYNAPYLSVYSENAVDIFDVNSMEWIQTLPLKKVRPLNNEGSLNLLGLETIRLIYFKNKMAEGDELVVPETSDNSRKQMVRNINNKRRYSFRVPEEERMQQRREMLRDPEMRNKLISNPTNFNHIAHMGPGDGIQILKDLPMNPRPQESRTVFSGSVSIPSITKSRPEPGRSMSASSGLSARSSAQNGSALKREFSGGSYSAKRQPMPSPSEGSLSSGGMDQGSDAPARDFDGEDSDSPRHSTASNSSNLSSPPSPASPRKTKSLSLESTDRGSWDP
# Sequence of UniProt Q16630 (Q16630 whole entry, looked up): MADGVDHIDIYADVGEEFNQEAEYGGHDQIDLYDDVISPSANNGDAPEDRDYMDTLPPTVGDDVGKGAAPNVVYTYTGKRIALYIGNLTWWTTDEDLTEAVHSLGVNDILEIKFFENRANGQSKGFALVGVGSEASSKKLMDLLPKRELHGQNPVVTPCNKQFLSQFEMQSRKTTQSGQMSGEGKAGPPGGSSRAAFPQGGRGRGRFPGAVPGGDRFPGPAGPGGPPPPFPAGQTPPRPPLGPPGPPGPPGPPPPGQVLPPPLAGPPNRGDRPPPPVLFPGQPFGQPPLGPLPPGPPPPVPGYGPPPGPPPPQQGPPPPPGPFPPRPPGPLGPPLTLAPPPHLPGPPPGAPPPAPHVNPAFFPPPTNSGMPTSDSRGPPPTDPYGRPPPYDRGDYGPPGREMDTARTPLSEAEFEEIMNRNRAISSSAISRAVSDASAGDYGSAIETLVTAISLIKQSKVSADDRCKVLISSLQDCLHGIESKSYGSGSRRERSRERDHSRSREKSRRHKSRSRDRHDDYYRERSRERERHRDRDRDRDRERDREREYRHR
# Sequence of UniProt Q8N684 (Q8N684 whole entry, looked up): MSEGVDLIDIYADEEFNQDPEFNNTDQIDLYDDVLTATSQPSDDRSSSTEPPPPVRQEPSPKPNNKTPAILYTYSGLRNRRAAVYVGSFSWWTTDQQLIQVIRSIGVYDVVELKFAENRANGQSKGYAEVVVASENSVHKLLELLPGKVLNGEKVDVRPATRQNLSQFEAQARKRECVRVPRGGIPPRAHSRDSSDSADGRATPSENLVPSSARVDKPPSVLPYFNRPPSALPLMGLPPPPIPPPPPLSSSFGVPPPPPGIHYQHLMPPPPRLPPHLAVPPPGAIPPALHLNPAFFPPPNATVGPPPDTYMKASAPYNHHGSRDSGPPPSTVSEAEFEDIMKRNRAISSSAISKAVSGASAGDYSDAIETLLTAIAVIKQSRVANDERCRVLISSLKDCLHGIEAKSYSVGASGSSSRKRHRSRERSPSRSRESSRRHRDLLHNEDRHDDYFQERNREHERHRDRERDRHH
# Sequence of UniProt Q00534 (Q00534 whole entry, looked up): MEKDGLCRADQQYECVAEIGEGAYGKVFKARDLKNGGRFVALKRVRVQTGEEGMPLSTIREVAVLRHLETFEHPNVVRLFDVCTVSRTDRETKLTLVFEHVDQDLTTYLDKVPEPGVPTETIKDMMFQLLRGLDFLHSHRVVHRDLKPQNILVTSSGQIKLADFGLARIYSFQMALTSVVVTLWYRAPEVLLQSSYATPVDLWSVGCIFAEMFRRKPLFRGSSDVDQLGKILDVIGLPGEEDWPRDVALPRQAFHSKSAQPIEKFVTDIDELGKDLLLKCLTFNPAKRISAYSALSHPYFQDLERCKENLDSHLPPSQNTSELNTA
# Sequence of UniProt Q9BT78 (Q9BT78 whole entry, looked up): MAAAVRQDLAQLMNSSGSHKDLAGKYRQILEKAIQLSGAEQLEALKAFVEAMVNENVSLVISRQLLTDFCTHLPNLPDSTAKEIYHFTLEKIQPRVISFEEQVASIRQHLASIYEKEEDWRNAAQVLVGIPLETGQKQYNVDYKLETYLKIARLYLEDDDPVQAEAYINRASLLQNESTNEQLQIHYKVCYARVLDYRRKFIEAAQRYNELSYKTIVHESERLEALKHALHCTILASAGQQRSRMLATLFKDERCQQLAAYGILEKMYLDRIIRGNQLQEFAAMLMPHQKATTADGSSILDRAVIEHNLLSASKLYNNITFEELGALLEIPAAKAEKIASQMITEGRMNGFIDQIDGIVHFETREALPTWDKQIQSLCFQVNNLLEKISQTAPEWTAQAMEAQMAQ
# Sequence of UniProt Q92851 (Q92851 whole entry, looked up): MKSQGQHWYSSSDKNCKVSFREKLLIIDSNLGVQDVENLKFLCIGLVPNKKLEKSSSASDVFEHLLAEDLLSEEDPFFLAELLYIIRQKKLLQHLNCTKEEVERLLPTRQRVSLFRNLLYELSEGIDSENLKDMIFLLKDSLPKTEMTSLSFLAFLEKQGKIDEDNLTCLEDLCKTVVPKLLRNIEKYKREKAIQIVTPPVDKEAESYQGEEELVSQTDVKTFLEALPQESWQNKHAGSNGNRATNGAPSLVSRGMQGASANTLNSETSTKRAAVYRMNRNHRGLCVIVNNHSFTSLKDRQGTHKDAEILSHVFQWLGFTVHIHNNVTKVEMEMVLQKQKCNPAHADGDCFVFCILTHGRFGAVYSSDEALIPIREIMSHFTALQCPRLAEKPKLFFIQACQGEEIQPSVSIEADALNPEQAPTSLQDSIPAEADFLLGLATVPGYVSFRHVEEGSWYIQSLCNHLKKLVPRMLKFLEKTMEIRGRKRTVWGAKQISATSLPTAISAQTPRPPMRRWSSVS
# Sequence of UniProt P83916 (P83916 whole entry, looked up): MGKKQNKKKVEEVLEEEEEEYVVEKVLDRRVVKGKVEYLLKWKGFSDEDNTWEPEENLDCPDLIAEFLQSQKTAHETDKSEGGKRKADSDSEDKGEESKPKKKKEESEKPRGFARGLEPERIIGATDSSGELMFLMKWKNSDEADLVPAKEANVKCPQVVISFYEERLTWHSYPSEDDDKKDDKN
Target,log2 fold change [1],log2 fold change (filanesib),log2 fold change (zotarolimus),log2 fold change (idasanutlin),log2 fold change (alisertib),log2 fold change [2],log2 fold change (gefitinib),log2 fold change [3],log2 fold change (lapatinib),log2 fold change (pictilisib),log2 fold change [4],log2 fold change (crizotinib),log2 fold change [5],log2 fold change [6],log2 fold change (duvelisib),log2 fold change (gandotinib),log2 fold change (tozasertib),log2 fold change [7],log2 fold change (doramapimod),log2 fold change (ispinesib)
COPS4 (UniProt Q9BT78),0.219 (active),-0.067,0.032,-0.039,-0.054,-0.035,-0.007,0.019,0.025,-0.011,-0.01,0.112,0.064,-0.064,0.029,0.022,0.036,0.002,-0.014,0.086
CHMP4B (UniProt Q9H444),-0.101,-0.106,-0.015,0.034,-0.036,0.044,-0.005,0.08,-0.09,-0.094,-0.067,-0.036,-0.011,-0.022,-0.004,-0.075,-0.037,-0.014,0.005,-0.008
CBX1 (UniProt P83916),0.41 (active),-0.016,0.008,0.038,-0.059,-0.086,0.021,0.003,0.037,-0.046,-0.03,0.001,0.043,-0.08,-0.006,0.004,0.06,-0.056,0.105,0.04
COX5A (UniProt P20674),-0.1,0.015,0.054,-0.012,-0.13,-0.092,0.067,0.084,-0.108,0.108,-0.011,0.245,0.109,-0.092,0.249,0.12,0.029,0.011,-0.039,0.411 (active)
CDC42BPB (UniProt Q9Y5S2),-0.062,0.147,0.089,0.062,-0.1,-0.371,-0.07,0.071,-0.009,0.025,0.068,0.056,-0.031,-0.149,0.012,0.029,0.112,0.005,0.01,-0.148
CDK13 (UniProt Q14004),-0.323,0.169,0.029,0.215,-0.141,-0.197,0.001,0.037,0.054,-0.048,-0.075,-0.124,-0.036,0.095,0.043,-0.414 (active),-0.118,0.141,-0.006,0.063
CPSF6 isoform 2 (UniProt Q16630),-0.03,0.036,0.016,0.034,-0.046,0.063,0.023,0.025,-0.016,0.055,-0.014,-0.025,0.075,-0.292 (active),-0.004,-0.034,-0.03,-0.012,0.004,0.11
CASC3 (UniProt O15234),0,0.17,-0.105,0.038,-0.051,0.16,0,-0.105,-0.077,-0.066,-0.228,0.537 (active),-0.412 (active),0.243,0.065,0.484 (active),-0.088,-0.067,-0.025,-0.094
CKB (UniProt P12277),-0.031,-0.097,0.061,-0.047,-0.093,-0.007,0.002,0.01,0.016,0.022,0.059,-0.174,0.077,0.053,0.031,-0.109,-0.058,0.021,-0.009,-0.022
CASP10 isoform 4 (UniProt Q92851),0.012,0.078,0.062,-0.049,0.009,-0.089,-0.036,-0.128,-0.047,0.079,0.006,-0.102,0.015,-0.137,-0.08,-0.128,0.177,0.201,0.028,-0.075
COCH (UniProt O43405),-0.018,0.024,-0.018,0.077,-0.063,-0.144,0.131,-0.078,0.049,0.001,-0.051,-0.05,-0.033,-0.016,-0.052,0.059,0.154,-0.053,0.052,-0.042
CELF2 isoform 3 (UniProt O95319),0.115,0.052,-0.035,-0.044,-0.122,0.1,-0.027,-0.006,0.032,0.051,-0.107,0.098,0.006,-0.038,-0.027,-0.027,-0.054,0.102,0.05,-0.066
CDK6 (UniProt Q00534),-0.012,0.037,0.021,-0.06,-0.051,0.036,0,-0.012,-0.019,0.015,0.062,-0.033,-0.042,-0.004,0.033,-0.009,0.001,-0.012,0.018,0.024
CPSF7 isoform 3 (UniProt Q8N684),0.018,0.018,0.033,-0.003,-0.074,0.065,0.029,-0.016,0.013,0.12,-0.016,0.013,0.026,-0.05,0.017,-0.004,-0.012,0.018,-0.014,0.09
CDC42BPA isoform 6 (UniProt Q5VT25),-0.005,0.009,0.081,0.004,-0.04,-1.1 (active),-0.096,-0.027,0.106,0.118,0.03,-0.477 (active),-0.016,-0.596 (active),0.145,-0.148,-0.048,0.002,0.071,-0.049
